Assay results taken from PubChem BioAssay (NCATS).
Results filed as inconclusive are left out. Values without a mark were called inactive. Activity calls are given as the source filed them. Calls follow the shape of the dose curve; as a rule, active = well fitted activation curve with a large enough effect; inconclusive = small, poorly fitted or top-dose-only effect; inactive = no such curve, though single readings can be large or run the other way.

target: Cellular tumor antigen p53 (Homo sapiens) (UniProt P04637); assay: Primary qHTS for small molecule compounds that upregulate eGFP-tagged delta133p53alpha (in N-terminal) cells. (AID 2060322); details: NCI-H358 eGFP-delta133p53alpha fluorescence, 24 h; activation: hits give high values; also: nearly all actives have a fitted effect of over 75% in size;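 as to activation: series mostly up to about 56 µM; 0% = DMSO vehicle and 100% = reference activator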
How it was run: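 NCI-H358 cells pre-induced 24 h with 10 ng/ml doxycycline to express N-terminal eGFP-delta133p53alpha, then dosed 24 h at 37C without doxycycline; fixed, Hoechst-stained, GFP intensity by laser scanning cytometry, normalized to DMSO (0%) and 57.5 uM 5-azacytidine (100%).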
Potency is read from the fitted curve at half-maximal effect.

Sequence of Cellular tumor antigen p53 (Homo sapiens) (P04637 whole entry, looked up): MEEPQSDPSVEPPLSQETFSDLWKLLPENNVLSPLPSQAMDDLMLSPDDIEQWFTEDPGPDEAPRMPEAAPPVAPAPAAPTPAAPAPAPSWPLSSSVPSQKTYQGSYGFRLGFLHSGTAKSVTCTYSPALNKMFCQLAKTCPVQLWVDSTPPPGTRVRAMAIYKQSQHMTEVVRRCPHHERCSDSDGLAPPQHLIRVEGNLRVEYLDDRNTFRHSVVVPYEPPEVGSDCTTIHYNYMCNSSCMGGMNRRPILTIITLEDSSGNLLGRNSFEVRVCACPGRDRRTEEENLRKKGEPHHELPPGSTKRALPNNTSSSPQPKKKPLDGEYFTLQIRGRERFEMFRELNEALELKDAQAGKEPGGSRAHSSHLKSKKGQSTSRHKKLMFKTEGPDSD

| SMILES | activation | Potency |
| --- | --- | --- |
| COc1ccc(C2C(=O)c3ccccc3C2=O)cc1 | -15.9% |  |
| NC(=O)NS(=O)(=O)c1ccc(Cl)cc1 | 1.69% |  |
| C[C@H](NCc1ccc2c(c1)nc(NC(=O)c1ccc(-c3cn[nH]c3)s1)n2CCc1ccccc1)C(C)(C)C |  | 6.11 µM (active) |
| CCN1/C(=C/C=C/c2sc3ccccc3[n+]2CC)Sc2ccccc21 |  | 16.9 µM (active) |
| CCOCCOC(=O)/C=C/c1ccc(OC)cc1 | -3.95% |  |
| CO[C@H]1C=CO[C@@]2(C)Oc3c(C)c(O)c4c(O)c(c(C=NN5CCN(C)CC5)c(O)c4c3C2=O)NC(=O)C(C)=CC=C[C@H](C)[C@H](O)[C@@H](C)[C@@H](O)[C@@H](C)[C@H](OC(C)=O)[C@H]1C | 3.33% |  |
| Cc1c[nH]c2ccccc12 | 17.6% |  |
| CCC(Cc1c(I)cc(I)c(N)c1I)C(=O)O (stereo not given) | 29.9% |  |
| COC(=O)N[C@H](C(=O)N1CCC[C@@H]1c1ncc(-c2ccc(-c3ccc(-c4cnc([C@@H]5CCCN5C(=O)[C@@H](NC(=O)OC)C(C)C)[nH]4)cc3)cc2)[nH]1)C(C)C | 77.3% |  |
| N[C@@H](CSCCCO)C(=O)O | -10% |  |
| CN1N=C(C(N)=O)CCC1=O | -6.21% |  |
| C=CCNc1c(O)cc2c(O)c1C[C@@H](C)C[C@H](OC)[C@@H](O)[C@@H](C)C=C(C)[C@H](OC(N)=O)[C@@H](OC)C=CC=C(C)C(=O)N2 | 1.58% |  |
| CN(C)C(=N)N=C(N)N | 2.2% |  |
| CC1(C)O[C@@H]2C[C@H]3[C@@H]4CCC5=CC(=O)C=C[C@]5(C)[C@@H]4[C@@H](O)C[C@]3(C)[C@]2(C(=O)CO)O1 | 10.4% |  |
| Cc1cc(C(=O)N2Cc3cnn(C)c3Nc3ccccc32)ccc1CNC(=O)N1CCC[C@H]1C(=S)N1CCCN(C)CC1 | -0.893% |  |
| CC1(C)OC2=C(C(=O)c3ccccc3C2=O)[C@H](NCc2ccccc2)[C@H]1O |  | 24.3 µM (active) |
| Nc1c2c(nc3c1CCC3)CCCC2 | -11.7% |  |
| NC1CCC(Nc2nc(Nc3ccc(C(=O)N4CCCCC4)cc3)c3ncn(-c4cccc(F)c4)c3n2)CC1 (stereo not given) | -1.24% |  |
| O=C(O)CCCC[P+](c1ccccc1)(c1ccccc1)c1ccccc1 | 20.9% |  |
| CC(C)CCCC(C)CCCC(C)CCCCC(C)CCCC(C)CCCC(C)C (stereo not given) | 14.1% |  |

| SMILES | activation | Potency |
| --- | --- | --- |
| CC(CN(C)C)C(C)(O)Cc1ccc(Cl)cc1 (stereo not given) | 21.8% |  |
| O=C1c2c(O)cccc2Cc2cccc(O)c21 | -24.3% |  |
| C[n+]1c2cc(N)ccc2cc2ccc(N)cc21 (tested in a mixture with another compound) | -29.9% |  |
| Nc1nc(NCc2ccccc2)c2[nH]cnc2n1 | 6.7% |  |
| C#CC(C)(CC)OC(=O)c1ccccc1C(=O)O (stereo not given) | -11.9% |  |
| CCOC(=O)C(=O)CCc1ccccc1 | 10% |  |
| O=C(Nc1ccc(C(=O)O)c(O)c1)c1ccccc1 | -30.1% |  |
| CCCC(O)C(CC)CO (stereo not given) | 6.21% |  |
| CCOc1c(N2CCOCC2)cnn(C)c1=O | -4.18% |  |
| CCC(C(=O)OCCN(CC)CC)c1ccccc1 (stereo not given) | -1.67% |  |
| CCN[C@H]1CN(CCCOC)S(=O)(=O)c2sc(S(N)(=O)=O)cc21 | 13% |  |
| Cc1ccc2c(c1)c1c3n2CCNC3CCC1 (stereo not given) | -0.837% |  |
| OCCCc1ccccc1 | -6.21% |  |
| Nc1ccncc1N | 21.8% |  |
| Nc1cccc2c(N)cccc12 |  | 28.2 µM (active) |
| COc1ccc(CN(CCN(C)C)c2ncccn2)cc1 | 5.08% |  |
| CC(=O)Oc1ccc(C)cc1 | -17.5% |  |
| COc1ccc2cc(CCC(C)=O)ccc2c1 | -16.4% |  |
| CC(C)N1[N]C(=C2C=c3cc(O)ccc3=N2)c2c(N)ncnc21 | 11.7% |  |
| CCCCCCCCCCCCCC[N+](C)(C)Cc1ccccc1 | 27.6% |  |
